# Test results reported in the supplement of paper PMC8728848.
# The entries come from a sample that favours the strongest signals as a whole.
# How the values were obtained:
# Assay in all cases: glycan array binding signal (z-score within array); higher = stronger binding
# Conditions in all cases: glycan notation: IUPAC condensed, linker removed
# [1] = tested on: Fuc(a1-2)Gal(b1-4)GlcNAc(b1-3)Gal(b1-4)GlcNAc(b1-3)Gal(b1-4)GlcNAc
# In short: (§1)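 Glycan array data came from 3228 arrays in the Consortium for Functional Glycomics database, and only arrays with an available protein sequence were kept. Glycan names were put into IUPAC-condensed notation, and columns mapping to the same glycan were averaged. The binding signal is a within-array Z-score, averaged across arrays of one protein sequence run at different concentrations or buffers and across linkers. A negative Z-score can be read as non-binding.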
# [2] = tested on: Fuc(a1-2)Gal(b1-3)[Fuc(a1-4)]GlcNAc(b1-2)Man(a1-3)[Fuc(a1-2)Gal(b1-3)[Fuc(a1-4)]GlcNAc(b1-2)Man(a1-6)]Man(b1-4)GlcNAc(b1-4)[Fuc(a1-6)]GlcNAc(b1-4)[Fuc(a1-6)]GlcNAc
# In short: as §1
# [3] = tested on: Fuc(a1-2)Gal(b1-4)GlcNAc(b1-2)[Fuc(a1-2)Gal(b1-4)GlcNAc(b1-4)]Man(a1-3)[Fuc(a1-2)Gal(b1-4)GlcNAc(b1-2)Man(a1-6)]Man(b1-4)GlcNAc(b1-4)GlcNAc
# In short: as §1
# [4] = tested on: Fuc(a1-2)Gal(b1-4)GlcNAc(b1-6)GalNAc
# In short: as §1
# [5] = tested on: Fuc(a1-2)Gal(b1-3)[Fuc(a1-4)]GlcNAc(b1-2)Man(a1-3)[Fuc(a1-2)Gal(b1-3)[Fuc(a1-4)]GlcNAc(b1-2)Man(a1-6)]Man(b1-4)GlcNAc(b1-4)GlcNAc
# In short: as §1
# [6] = tested on: Fuc(a1-2)Gal(b1-4)GlcNAc6S
# In short: as §1
# [7] = tested on: Fuc(a1-2)Gal(b1-4)[Fuc(a1-3)]GlcNAc(b1-3)GalNAc
# In short: as §1
# [8] = tested on: Fuc(a1-2)Gal(b1-4)[Fuc(a1-3)]GlcNAc
# In short: as §1
# Fuc(a1-2)Gal(b1-4)GlcNAc = tested on: Fuc(a1-2)Gal(b1-4)GlcNAc
# In short: as §1
# Fuc(a1-2)Gal(b1-4)Glc6S = tested on: Fuc(a1-2)Gal(b1-4)Glc6S
# In short: as §1
# [9] = tested on: Fuc(a1-2)Gal(b1-4)GlcNAc(b1-3)GalNAc
# In short: as §1
# [10] = tested on: Fuc(a1-2)Gal(b1-4)[Fuc(a1-3)]GlcNAc(b1-2)Man(a1-3)[Fuc(a1-2)Gal(b1-4)[Fuc(a1-3)]GlcNAc(b1-2)Man(a1-6)]Man(b1-4)GlcNAc(b1-4)GlcNAc
# In short: as §1
# [11] = tested on: Fuc(a1-2)Gal(b1-4)GlcNAc(b1-2)Man(a1-3)[Fuc(a1-2)Gal(b1-4)GlcNAc(b1-2)Man(a1-6)]Man(b1-4)GlcNAc(b1-4)[Fuc(a1-6)]GlcNAc
# In short: as §1
# [12] = tested on: Fuc(a1-2)Gal(b1-4)GlcNAc(b1-3)Gal(b1-4)GlcNAc(b1-2)Man(a1-3)[Fuc(a1-2)Gal(b1-4)GlcNAc(b1-3)Gal(b1-4)GlcNAc(b1-2)Man(a1-6)]Man(b1-4)GlcNAc(b1-4)GlcNAc
# In short: as §1
# [13] = tested on: Fuc(a1-2)Gal(b1-4)GlcNAc(b1-3)[Fuc(a1-3)[Gal(b1-4)]GlcNAc(b1-6)]Gal(b1-4)Glc
# In short: as §1
# [14] = tested on: Fuc(a1-2)Gal(b1-4)GlcNAc(b1-3)Gal(b1-4)GlcNAc
# In short: as §1
# [15] = tested on: Fuc(a1-2)Gal(b1-4)[Fuc(a1-3)]GlcNAc(b1-3)Gal(b1-4)[Fuc(a1-3)]GlcNAc
# In short: as §1
# [16] = tested on: Fuc(a1-2)Gal(b1-4)GlcNAc(b1-3)[Fuc(a1-2)Gal(b1-4)GlcNAc(b1-6)]GalNAc
# In short: as §1
# [17] = tested on: Fuc(a1-2)Gal(b1-4)[Fuc(a1-3)]GlcNAc(b1-3)Gal(b1-4)[Fuc(a1-3)]GlcNAc(b1-3)Gal(b1-4)[Fuc(a1-3)]GlcNAc
# In short: as §1
# [18] = tested on: Fuc(a1-2)Gal(b1-3)[Fuc(a1-4)]GlcNAc
# In short: as §1
substance,measurement,setting,value
"GspB (Streptococcus gordonii), Q939N5",glycan array binding signal (z-score),[1],0
Actinohivin (Actinomycete K97),glycan array binding signal (z-score),[2],0.06
"Wza (Escherichia coli), P0A930",glycan array binding signal (z-score),[3],0.441
same,glycan array binding signal (z-score),[4],0.01
"SpGH101 (Streptococcus pneumoniae), Q8DR60",glycan array binding signal (z-score),[5],0.018
same,glycan array binding signal (z-score),[6],-0.166
same,glycan array binding signal (z-score),[7],0.136
same,glycan array binding signal (z-score),[8],-0.183
Epa22,glycan array binding signal (z-score),[2],0.488
same,glycan array binding signal (z-score),Fuc(a1-2)Gal(b1-4)GlcNAc,0.238
"SiiE (Salmonella typhimurium), A0A0H3NVH0",glycan array binding signal (z-score),Fuc(a1-2)Gal(b1-4)Glc6S,3.24
same,glycan array binding signal (z-score),[9],-0.206
same,glycan array binding signal (z-score),[10],2.43
same,glycan array binding signal (z-score),[7],1.53
LcI (Legionella pneumophila),glycan array binding signal (z-score),[11],0.257
same,glycan array binding signal (z-score),[12],3.4
same,glycan array binding signal (z-score),[13],-0.92
same,glycan array binding signal (z-score),[8],-0.561
"BambL (Burhholderia ambifaria), Q0B4G1",glycan array binding signal (z-score),[1],3.79
same,glycan array binding signal (z-score),[14],3.14
same,glycan array binding signal (z-score),[9],-0.033
same,glycan array binding signal (z-score),Fuc(a1-2)Gal(b1-4)GlcNAc,3.81
same,glycan array binding signal (z-score),[15],3.28
AgI/IIC123-GFP (Streptococcus mutans),glycan array binding signal (z-score),[11],-0.573
same,glycan array binding signal (z-score),[16],-0.365
same,glycan array binding signal (z-score),[13],0.17
same,glycan array binding signal (z-score),[17],-0.094
AgI/II Vhelical-GFP (Streptococcus mutans),glycan array binding signal (z-score),[18],-0.149
same,glycan array binding signal (z-score),[3],-0.246
